Records with an inconclusive call do not appear. Activity calls are given as the source filed them. Unless noted, calls follow the shape of the dose curve; as a rule, active = well fitted curve in the direction sought with a large enough effect; inconclusive = small, poorly fitted or top-dose-only effect, or another doubt; inactive = no such curve, though single readings can be large; an effect the other way counts as inactive or inconclusive.
What was measured:
[1] = molecular target: Rap guanine nucleotide exchange factor 3 (Homo sapiens) (UniProt O95398); assay: Confirmatory qHTS for antagonist of cAMP-regulated guanine nucleotide exchange factor 3 (EPAC1) (AID 1645880); also: nearly all actives have a fitted effect of over 55% in size; also: potency is read from the fitted curve at half-maximal effect
Procedure, shortened: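 Nucleotide exchange uses 100 nM EPAC1, 250 nM RAP1B-BODIPY-GDP and 50 uM GDP, with compounds in a concentration-titration series. After 5 min at room temperature, fluorescence (480 nm ex/540 nm em) is read every 5 min for 30 min. Data are normalized to control ATA and DMSO.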

[2] = molecular target: Rap guanine nucleotide exchange factor 3 (Homo sapiens) (UniProt O95398); assay: Confirmatory qHTS for agonist of cAMP-regulated guanine nucleotide exchange factor 3 (EPAC1) (AID 1645881); also: nearly all actives have a fitted effect of over 75% in size; also: potency is read from the fitted curve at half-maximal effect;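 as to activation: EPAC1 catalysed release of BODIPY-GDP from Rap1B seen as fluorescence loss; 100% = effect of cAMP agonist control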
[3] = molecular target: Rap guanine nucleotide exchange factor 4 (Homo sapiens) (UniProt Q8WZA2); assay: Confirmatory qHTS for agonist of cAMP-regulated guanine nucleotide exchange factor 4 (EPAC2) (AID 1645884);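 also: nucleotide exchange releases bodipy-GDP from Rap1 and this lowers its fluorescence; nearly all actives have a fitted effect of over 65% in size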; also: potency is read from the fitted curve at half-maximal effect; as to activation: % is scaled to controls: 0 for no effect and ±100 for the full control effect
[4] = molecular target: Rap guanine nucleotide exchange factor 4 (Homo sapiens) (UniProt Q8WZA2); assay: Confirmatory qHTS for antagonist of cAMP-regulated guanine nucleotide exchange factor 4 (EPAC2) (AID 1645885); also: nearly all actives have a fitted effect of over 25% in size; also: potency is read from the fitted curve at half-maximal effect; as to activity change, negative = inhibition: % is scaled to controls: 0 for no effect and ±100 for the full control effect
[5] = molecular target: Rap guanine nucleotide exchange factor 3 (Homo sapiens) (UniProt O95398); assay: Counterscreen qHTS for agonist of cAMP-regulated guanine nucleotide exchange factor 3 (EPAC1) (AID 1645889); also: nearly all actives have a fitted effect of over 40% in size; also: potency is read from the fitted curve at half-maximal effect; as to activation: % of control where 0% means no effect
Procedure, shortened: (§1)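 Measured: fluorescence of BODIPY-GDP bound to Rap1B, which falls as exchange proceeds. Conditions include 50 uM competing GDP, 5 and 30 min reads, and a later cAMP challenge for antagonist detection.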

[6] = molecular target: Rap guanine nucleotide exchange factor 3 (Homo sapiens) (UniProt O95398); assay: Counterscreen qHTS for antagonist of cAMP-regulated guanine nucleotide exchange factor 3 (EPAC1) (AID 1645888);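 also: fluorescence loss as bound BODIPY-GDP is released from Rap1B; % of control where 0% means no effect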
Procedure, shortened: as §1

[7] = molecular target: Cytochrome P450 1A2 (Homo sapiens) (UniProt P05177); assay: p450-cyp1a2 (AID 410; calls by dose curve; also: potency is read from the fitted curve at half-maximal effect)
Procedure, shortened: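 20nM CYP1A2 with 100uM Luciferin-ME (at Km) in 100mM KPO4; compound preincubated 10 min, NADPH regeneration added, 60 min at room temperature. Luciferin quantified by luminescence after detection reagent; normalized to 57 uM furafylline.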

[8] = molecular target: Glucocorticoid receptor (Homo sapiens) (UniProt P04150); assay: GR-GFP Redistribution (AID 450;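 active = compounds whose dose series gives a full or clear partial fitted curve of increased nuclear translocation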; also: potency is read from the fitted curve at half-maximal effect); settings: U2OS GR-GFP nuclear translocation, laser cytometry, 2 h
[9] = molecular target: Glucocorticoid receptor (Homo sapiens) (UniProt P04150); assay: GR-EFC Redistribution (AID 451; calls by dose curve; also: potency is read from the fitted curve at half-maximal effect); settings: CHO-K1 GR-EFC translocation, beta-gal luminescence, 2 h
Procedure, shortened: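 CHO-K1 cells stably expressing nuclear-localized β-gal enzyme acceptor and GR fused C-terminally to the enzyme donor fragment; ligand-driven nuclear translocation restores β-gal by complementation. Compounds titrated up to 46 uM final, 2 h at 37 °C; luminescence read.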

[10] = molecular target: DNA dC->dU-editing enzyme APOBEC-3G (Homo sapiens) (UniProt Q9HC16); assay: qHTS for inhibitors of Vif-A3G interactions: Validation (AID 588379); also: 0% is about no effect
Procedure, shortened: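 HeLa cells stably expressing Vif and A3G-eYFP, 700 cells/well, incubated overnight at 37 deg C, then exposed to compound overnight at 37 deg C. Inhibition of Vif-mediated degradation read as increased yellow fluorescence (Ex 488/Em 500-530) by laser-scanning cytometry.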

Sequence of Rap guanine nucleotide exchange factor 3 (Homo sapiens) (O95398 whole entry, looked up): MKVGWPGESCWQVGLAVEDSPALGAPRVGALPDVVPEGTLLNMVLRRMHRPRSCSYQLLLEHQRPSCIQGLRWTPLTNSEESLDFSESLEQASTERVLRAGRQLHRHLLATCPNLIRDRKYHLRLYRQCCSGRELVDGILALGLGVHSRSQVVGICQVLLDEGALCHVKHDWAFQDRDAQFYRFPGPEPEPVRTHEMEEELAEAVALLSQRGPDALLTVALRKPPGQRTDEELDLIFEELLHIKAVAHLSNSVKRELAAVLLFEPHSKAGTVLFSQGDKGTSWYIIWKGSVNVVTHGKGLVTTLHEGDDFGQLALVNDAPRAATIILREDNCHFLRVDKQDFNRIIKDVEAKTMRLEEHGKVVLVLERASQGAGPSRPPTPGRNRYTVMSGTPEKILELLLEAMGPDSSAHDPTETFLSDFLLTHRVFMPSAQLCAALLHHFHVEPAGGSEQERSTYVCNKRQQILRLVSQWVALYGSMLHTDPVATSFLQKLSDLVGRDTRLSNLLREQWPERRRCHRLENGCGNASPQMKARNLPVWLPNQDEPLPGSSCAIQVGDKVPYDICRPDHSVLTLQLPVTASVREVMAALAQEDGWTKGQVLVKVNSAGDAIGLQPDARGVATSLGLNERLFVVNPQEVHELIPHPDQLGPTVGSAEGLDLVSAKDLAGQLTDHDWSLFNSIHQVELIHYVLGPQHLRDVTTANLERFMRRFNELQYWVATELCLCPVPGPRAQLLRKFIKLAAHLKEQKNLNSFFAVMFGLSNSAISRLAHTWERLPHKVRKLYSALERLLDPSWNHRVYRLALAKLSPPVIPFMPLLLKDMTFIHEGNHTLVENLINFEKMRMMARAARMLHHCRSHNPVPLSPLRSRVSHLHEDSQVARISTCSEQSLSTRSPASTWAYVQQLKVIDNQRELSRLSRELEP
Sequence of Rap guanine nucleotide exchange factor 4 (Homo sapiens) (Q8WZA2 whole entry, looked up): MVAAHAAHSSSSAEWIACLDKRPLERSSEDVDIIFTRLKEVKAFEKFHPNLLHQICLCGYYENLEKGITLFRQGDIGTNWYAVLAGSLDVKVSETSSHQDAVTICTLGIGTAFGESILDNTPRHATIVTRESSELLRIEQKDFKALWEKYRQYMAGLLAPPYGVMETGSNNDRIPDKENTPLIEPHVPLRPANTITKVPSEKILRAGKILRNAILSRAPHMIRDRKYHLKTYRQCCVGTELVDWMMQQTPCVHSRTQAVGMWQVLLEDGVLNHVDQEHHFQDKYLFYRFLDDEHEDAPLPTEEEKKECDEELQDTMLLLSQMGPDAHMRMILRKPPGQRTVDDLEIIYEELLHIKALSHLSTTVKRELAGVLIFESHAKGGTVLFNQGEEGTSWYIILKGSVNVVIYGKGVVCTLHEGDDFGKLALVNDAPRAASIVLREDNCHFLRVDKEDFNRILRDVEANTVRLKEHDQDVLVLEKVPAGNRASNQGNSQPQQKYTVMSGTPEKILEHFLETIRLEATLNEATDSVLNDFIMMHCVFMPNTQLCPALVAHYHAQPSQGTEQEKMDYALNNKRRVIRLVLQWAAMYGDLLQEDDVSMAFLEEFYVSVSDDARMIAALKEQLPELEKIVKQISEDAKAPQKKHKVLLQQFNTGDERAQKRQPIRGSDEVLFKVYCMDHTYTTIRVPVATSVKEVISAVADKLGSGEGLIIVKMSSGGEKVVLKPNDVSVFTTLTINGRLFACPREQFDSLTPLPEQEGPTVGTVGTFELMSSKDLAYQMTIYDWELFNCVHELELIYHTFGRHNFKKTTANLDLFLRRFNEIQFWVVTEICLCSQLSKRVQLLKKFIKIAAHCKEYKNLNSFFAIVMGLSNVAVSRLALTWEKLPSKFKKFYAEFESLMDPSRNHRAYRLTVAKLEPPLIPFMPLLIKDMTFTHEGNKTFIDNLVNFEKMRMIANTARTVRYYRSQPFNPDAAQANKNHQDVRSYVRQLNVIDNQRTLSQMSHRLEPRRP
Sequence of Glucocorticoid receptor (Homo sapiens) (P04150 whole entry, looked up, the tested form may be a part): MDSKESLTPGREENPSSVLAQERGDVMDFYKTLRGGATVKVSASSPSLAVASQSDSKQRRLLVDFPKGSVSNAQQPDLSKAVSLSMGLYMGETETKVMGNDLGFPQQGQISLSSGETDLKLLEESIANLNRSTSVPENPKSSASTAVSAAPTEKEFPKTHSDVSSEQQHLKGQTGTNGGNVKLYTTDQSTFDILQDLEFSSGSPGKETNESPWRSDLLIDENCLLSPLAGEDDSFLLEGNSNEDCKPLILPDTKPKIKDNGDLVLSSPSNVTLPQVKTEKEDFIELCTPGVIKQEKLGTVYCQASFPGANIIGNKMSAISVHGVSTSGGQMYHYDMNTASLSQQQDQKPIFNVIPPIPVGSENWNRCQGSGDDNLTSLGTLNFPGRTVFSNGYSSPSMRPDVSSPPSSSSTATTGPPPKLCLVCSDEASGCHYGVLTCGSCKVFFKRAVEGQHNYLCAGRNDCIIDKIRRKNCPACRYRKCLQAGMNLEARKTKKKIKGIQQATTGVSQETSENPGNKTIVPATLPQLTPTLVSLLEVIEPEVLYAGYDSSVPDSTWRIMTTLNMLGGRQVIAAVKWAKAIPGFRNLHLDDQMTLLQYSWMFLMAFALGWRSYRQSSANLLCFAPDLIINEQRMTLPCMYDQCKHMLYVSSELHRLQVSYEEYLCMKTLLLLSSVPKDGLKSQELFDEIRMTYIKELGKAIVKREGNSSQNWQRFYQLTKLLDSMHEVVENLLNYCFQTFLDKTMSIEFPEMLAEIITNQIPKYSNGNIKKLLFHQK
Sequence of DNA dC->dU-editing enzyme APOBEC-3G (Homo sapiens) (Q9HC16 whole entry, looked up): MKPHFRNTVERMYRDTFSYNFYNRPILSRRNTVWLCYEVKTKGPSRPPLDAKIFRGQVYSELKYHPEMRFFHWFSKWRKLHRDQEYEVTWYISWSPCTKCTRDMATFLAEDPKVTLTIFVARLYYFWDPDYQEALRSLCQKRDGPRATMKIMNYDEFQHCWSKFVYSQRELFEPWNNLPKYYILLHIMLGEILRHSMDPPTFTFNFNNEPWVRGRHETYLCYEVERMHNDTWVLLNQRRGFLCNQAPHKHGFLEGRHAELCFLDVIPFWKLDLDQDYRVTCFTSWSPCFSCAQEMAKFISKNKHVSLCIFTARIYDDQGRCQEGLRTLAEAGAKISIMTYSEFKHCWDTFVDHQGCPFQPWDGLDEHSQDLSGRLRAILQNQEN
Sequence of Cytochrome P450 1A2 (Homo sapiens) (P05177 whole entry, looked up): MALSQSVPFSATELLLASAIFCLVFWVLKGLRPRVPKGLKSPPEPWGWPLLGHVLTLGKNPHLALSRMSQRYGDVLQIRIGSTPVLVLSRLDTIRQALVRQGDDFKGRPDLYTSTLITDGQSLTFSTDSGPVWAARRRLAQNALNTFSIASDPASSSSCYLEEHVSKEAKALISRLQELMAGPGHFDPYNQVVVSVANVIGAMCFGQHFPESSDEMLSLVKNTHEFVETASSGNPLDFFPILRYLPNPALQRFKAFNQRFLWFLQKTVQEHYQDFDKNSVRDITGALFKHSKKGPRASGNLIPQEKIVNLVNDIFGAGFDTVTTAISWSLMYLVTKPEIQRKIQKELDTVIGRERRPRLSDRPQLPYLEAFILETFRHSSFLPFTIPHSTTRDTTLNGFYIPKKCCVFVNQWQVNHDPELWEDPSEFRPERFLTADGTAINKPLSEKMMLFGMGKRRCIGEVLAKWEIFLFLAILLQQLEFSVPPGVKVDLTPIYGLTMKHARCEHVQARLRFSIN

COc1cc(O)cc(O)c1C(=O)/C=C/c1ccccc1
active: Potency [1] 67.5 µM
inactive: Potency [2] | Potency [3] | Potency [4] | Potency [5]

Cc1cc(C)c2c(CN3CCCCC3)cc(=O)oc2c1
inactive: Potency [1] | Potency [2] | Potency [3] | Potency [4] | Potency [6] | Potency [5]

O=C(CSc1nc2c([nH]c3ccccc32)c(=O)n1-c1ccccc1F)Nc1cccc(Cl)c1
inactive: Potency [1] | Potency [2] | Potency [3] | Potency [4] | Potency [5]

CN1CCC/C1=C/C=C1\SC(=S)NC1=O
active: Potency [2] 89.1 µM | Potency [3] 100 µM | Potency [5] 39.8 µM
inactive: Potency [1] | Potency [4]

Cc1ccccc1CN1C(=O)c2ccccc2Sc2ccc(C(=O)O)cc21
inactive: Potency [1] | Potency [2] | Potency [3] | Potency [4] | Potency [6] | Potency [5]

Nc1nc(NCC(=O)O)nc(NCc2ccccc2)c1[N+](=O)[O-]
inactive: Potency [1] | Potency [2] | Potency [3] | Potency [4] | Potency [6] | Potency [5]

O=c1oc2cc(O)ccc2cc1-c1nc2ccccc2o1
active: Potency [2] 100 µM | Potency [3] 112 µM | Potency [4] 84.9 µM | Potency [5] 70.8 µM
inactive: Potency [1]

CN(CCc1ccccn1)C(=O)Nc1ccc(F)cc1
inactive: Potency [1] | Potency [2] | Potency [3] | Potency [4] | Potency [6] | Potency [5]

Cc1ccc(CN(C(=O)COc2cccc(Cl)c2)c2ccccn2)o1
inactive: Potency [1] | Potency [2] | Potency [3] | Potency [4] | Potency [6] | Potency [5]

COc1ccc2c(c1)C1=NN(/C(C)=C/C(C)=O)C(c3cccc(F)c3)C1CC2 (stereo unspecified)
inactive: Potency [1] | Potency [2] | activation [3] 0.819% [at 17.1 µM, percent relative to cAMP agonist control] | Potency [4] | activation [5] 8.14% [at 30.8 µM]

COc1c(-c2ccccc2)oc2c(ccc3occc32)c1=O
active: Potency [7] 25.1 nM
inactive: Potency [8] > 46 µM | Potency [9] > 46 µM | outcome [10] | Potency [1] | Potency [2] | Potency [3] | Potency [5]

CCS(=O)(=O)N1CCCC(C(=O)NCCCN(C)Cc2ccccc2)C1 (stereo unspecified)
inactive: Potency [1] | Potency [2] | Potency [3] | Potency [4] | Potency [5]

O=C(O)CCCCCN1C(=O)/C(=C/c2cn(-c3ccccc3)nc2-c2cccs2)SC1=S
active: Potency [2] 79.4 µM | Potency [5] 14.1 µM
inactive: Potency [1] | activation [3] 17.7% [at 17.1 µM, percent relative to cAMP agonist control] | Potency [4] | activity change, negative = inhibition [6] 39% [at 30.8 µM]

CCN(CC)c1ccc2cc(-c3nnc(Nc4ccc(C)cc4)s3)c(=O)oc2c1
active: Potency [2] 112 µM | Potency [3] 35.5 µM | Potency [4] 5.36 µM

CCOc1ccc(N2C(=O)Nc3ccccc3C2(O)C(=O)NCc2ccc(C)cc2)cc1 (stereo unspecified)
inactive: Potency [1] | Potency [2] | activation [3] -4.83% [at 17.1 µM, percent relative to cAMP agonist control] | Potency [4] | activation [5] 7.84% [at 30.8 µM]

Cc1ccc(S(=O)(=O)N2CCN(CC(=O)Nc3ccccc3C(=O)NC3CC3)CC2)cc1
inactive: Potency [2] | activation [3] 6.96% [at 17.1 µM, percent relative to cAMP agonist control] | Potency [4] | activity change, negative = inhibition [6] -3.04% [at 30.8 µM]

O=c1[nH]c(/C=C/c2cccc([N+](=O)[O-])c2)c([N+](=O)[O-])c(=O)[nH]1
inactive: Potency [2] | Potency [3] | Potency [4] | Potency [6] | Potency [5]

O=C1NC(=O)C2(N1)C(=O)c1cccc3cccc2c13 (stereo unspecified)
active: Potency [2] 112 µM | Potency [3] 100 µM | Potency [4] 47.8 µM | Potency [5] 44.7 µM

COc1ccc(C(=O)COC(=O)CCN2C(=O)C3CC=CCC3C2=O)c(OC)c1 (stereo unspecified)
inactive: Potency [2] | activation [3] 1.05% [at 17.1 µM, percent relative to cAMP agonist control] | Potency [4] | activity change, negative = inhibition [6] -27.6% [at 30.8 µM] | activation [5] -0.565% [at 30.8 µM]

COCCCn1c(=N)c(C(=O)NCc2cccnc2)cc2c(=O)n3cc(C)ccc3nc21
inactive: Potency [2] | Potency [3] | Potency [4] | Potency [6]

Cc1ccc2nc(N3C(=O)C(O)=C(C(=O)c4ccc(C)o4)C3c3cccc(O)c3)sc2c1 (stereo unspecified)
inactive: Potency [2] | Potency [3] | Potency [4] | Potency [6]

COc1cc(/C=C2\SC(=S)N(NS(=O)(=O)c3ccc(C)cc3)C2=O)cc(OC)c1OC
active: Potency [4] 33.8 µM
inactive: Potency [2] | Potency [3] | Potency [5]

COc1ccc(C(=O)Nc2cc(OC)c(Cl)cc2OC)cc1
inactive: Potency [2] | activation [3] 4.3% [at 17.1 µM, percent relative to cAMP agonist control] | Potency [4] | activity change, negative = inhibition [6] -12.1% [at 30.8 µM] | activation [5] 10.3% [at 30.8 µM]

Cc1cc(Cl)ccc1-n1c(CCC(=O)O)ccc1-c1cccs1
inactive: Potency [2] | Potency [3] | Potency [4] | Potency [6]

COc1ncc(-c2c(-c3ccccc3OC)sc3ccccc23)cn1
inactive: Potency [2] | activation [3] -3.13% [at 17.1 µM, percent relative to cAMP agonist control] | Potency [4] | activity change, negative = inhibition [6] -4.66% [at 30.8 µM] | activation [5] 15.7% [at 30.8 µM]

— PubChem BioAssay (NCATS)
